Test results reported in PubChem BioAssay.
Records with an inconclusive call do not appear. Active and inactive are the calls of the source.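 The calls were made as follows, unless noted: active = viability increase at or above a cutoff of the median across tested compounds plus 3 SD (cut at about 8.5% in these data, passing the limit was not always enough); inconclusive = some gains above the cutoff, reason not given; inactive = the rest.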

Tests used:
[1] = reducers of endogenous Her2 protein level, primary screen, SKBR3 breast tumor cells, AlphaScreen, ATP viability (AID 461;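 active = Her2 level under about 52% in both replicate screens, with viability over 70% of control, limit read from the data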;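 as to Her2 level: lower value means less Her2 protein in the cells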;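 as to viability: percent of carrier control wells set as 100% viability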); conditions: 18-24 h, measured here: SKBR3 viability, ATP luminescence, at 10 µM
[2] = target: Receptor tyrosine-protein kinase erbB-2 (Homo sapiens) (UniProt P04626); assay: as above; conditions: 18-24 h, at 10 µM, stronger effect = lower value
[3] = SK-BR-3 cell growth inhibitors, pilot screen, 24 h, human (AID 572;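 active = viability at or below 10% of carrier control in both of two separate runs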;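 also: compound exposure lasted between 18 and 24 h rather than exactly 24 h; 100% = carrier-treated control wells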); conditions: SK-BR-3 viability, CellTiter-Glo luminescence, at 10 µM, stronger effect = lower value
[4] = HUVEC growth inhibition – cell-based, human, primary screen (AID 575;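 active = viability at or below 30% in both replicate assays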;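 also: 100% = median of untreated cell wells with 0.1% DMSO on each plate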); conditions: HUVEC proliferation, CellTiter-Glo luminescence, 72 h; at 10 µM; stronger effect = lower value
[5] = growth inhibitors of H69AR lung tumor, primary screen, human, duplicate replicates (AID 580;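 active = viability at or under a set limit in both replicates, limit being median viability minus 3 SD, cut at about 48% in these data, passing the limit was not always enough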;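 also: 100% = mean luminescence of untreated wells and 0% = no signal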); conditions: H69AR lung tumor cells viability, ATP luminescence, 72 h; at 10 µM; stronger effect = lower value
[6] = reversal of MRP1-mediated doxorubicin resistance, pilot screen, H69AR cells, doxorubicin co-treatment (AID 601;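 active = viability loss from added drug above about 55%, and viability with drug at most 40%, in both replicates, limit read from the data, passing the limit was not always enough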); conditions: CellTiter-Glo, 72 h, at 10 µM; for differential viability (reversal): stronger effect = higher value
[7] = 384-well plate pilot, post-Golgi transport modulator project, inhibition of yeast transport mutant growth (AID 636; in the data active = inhibition above about 31%); conditions: absorbance 615 nm, about 18 h, stronger effect = higher value
[8] = growth suppression of yeast trafficking mutant, preliminary HTS, modulators of trafficking downstream of Golgi apparatus project, 1536-format plate, OD 615 nm (AID 637; in the data active = inhibition above about 30%); conditions: yeast transport mutant growth, absorbance 615 nm, 18 h; stronger effect = higher value
[9] = OD615 S. cerevisiae growth inhibition, permissive medium, pilot counter-assay, permissive growth control for S. cerevisiae lifespan shortening project (AID 705;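 active = growth inhibition above 25% in both replicates, a cutoff set 3 SD above the mean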); conditions: OD615, 24 h, at 10 µM, stronger effect = higher value
[10] = Restrictive medium S. cerevisiae growth inhibition, OD615, pilot screen of yeast lifespan reduction project, restrictive growth control (AID 706;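 active = growth inhibition above a set limit, 3 SD over mean compound inhibition, in both replicates, cut at about 43% in these data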;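 also: modified DeaD lifespan yeast strain shifted to restrictive glucose medium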); conditions: OD615, 48 h, at 10 µM, stronger effect = higher value
[11] = viability gain of MRP-1-high H69AR cells under doxorubicin, pilot screen, MRP-1 activator project, CellTiter-Glo, duplicate (AID 807); conditions: H69AR viability with doxorubicin, CellTiter-Glo luminescence; at 10 µM; stronger effect = higher value;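 also: compound pretreatment 18-22 h then 72 h combined with doxorubicin; 0% = doxorubicin alone and 100% = vehicle without doxorubicin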
[12] = growth suppression of beta-catenin knockout HCT116, pilot screen, human colon tumor cells (AID 823;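 active = cell viability at or below a set limit in both duplicate runs, the limit being the all-compound median minus 4 SD, cut at about 23% in these data, passing the limit was not always enough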;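 also: 0% = wells killed by 20 µM Hyamine and 100% = untreated DMSO cell wells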); conditions: CellTiter-Glo, 60 h, at 10 µM, stronger effect = lower value
[13] = growth suppression of PTEN-deleted HCT116, pilot screen, cell-based, HCT116 clonal line, CellTiter-Glo (AID 824;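 active = viability at or below 27.92% in each of two runs, the all-compound median minus 4 SD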;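 also: 0% = 20 µM Hyamine control and 100% = vehicle cell control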); conditions: 60 h, at 10 µM, stronger effect = lower value
[14] = inhibitors of the yeast RAM network, pilot screen, dse1pr::URA3 reporter, 5-FOA selection (AID 869;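 active = inhibition over a set limit, the all-compound mean plus 3 SD, in both replicate runs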;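 also: 0% = DMSO wells with no growth and 100% = 10 µM 1-NA-PP1 with full growth; RAM network block rescues cells from 5-FOA so hits raise OD615 growth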); conditions: S. cerevisiae dse1pr::URA3 5-FOA growth, OD615, 2 d; at 10 µM; stronger effect = higher value; strain carries analog-sensitive mutant Cbk1 kinase
[15] = RAM signaling pathway blockade in yeast – S. cerevisiae, Pdr1DBD-CYC8 efflux-inhibited sensitized strain, primary screen (AID 1298;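 active = RAM network inhibition above 8.4% in each of two replicates, 3 SD over the compound average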;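 also: 0% = DMSO untreated cells without growth and 100% = 10 µM 1-NA-PP1 full growth; higher means more yeast growth rescued from 5-FOA killing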); conditions: S. cerevisiae cbk1-as DSE1-URA3 strain, 5-FOA growth OD615, 2 d; at 50 µM; stronger effect = higher value
[16] = H69AR cells + 2 uM doxorubicin, measured here: viability with 2 uM doxorubicin, stronger effect = lower value
[17] = H69AR cells, compound alone cytotoxicity

Receptor tyrosine-protein kinase erbB-2 (Homo sapiens), sequence (P04626 whole entry, looked up): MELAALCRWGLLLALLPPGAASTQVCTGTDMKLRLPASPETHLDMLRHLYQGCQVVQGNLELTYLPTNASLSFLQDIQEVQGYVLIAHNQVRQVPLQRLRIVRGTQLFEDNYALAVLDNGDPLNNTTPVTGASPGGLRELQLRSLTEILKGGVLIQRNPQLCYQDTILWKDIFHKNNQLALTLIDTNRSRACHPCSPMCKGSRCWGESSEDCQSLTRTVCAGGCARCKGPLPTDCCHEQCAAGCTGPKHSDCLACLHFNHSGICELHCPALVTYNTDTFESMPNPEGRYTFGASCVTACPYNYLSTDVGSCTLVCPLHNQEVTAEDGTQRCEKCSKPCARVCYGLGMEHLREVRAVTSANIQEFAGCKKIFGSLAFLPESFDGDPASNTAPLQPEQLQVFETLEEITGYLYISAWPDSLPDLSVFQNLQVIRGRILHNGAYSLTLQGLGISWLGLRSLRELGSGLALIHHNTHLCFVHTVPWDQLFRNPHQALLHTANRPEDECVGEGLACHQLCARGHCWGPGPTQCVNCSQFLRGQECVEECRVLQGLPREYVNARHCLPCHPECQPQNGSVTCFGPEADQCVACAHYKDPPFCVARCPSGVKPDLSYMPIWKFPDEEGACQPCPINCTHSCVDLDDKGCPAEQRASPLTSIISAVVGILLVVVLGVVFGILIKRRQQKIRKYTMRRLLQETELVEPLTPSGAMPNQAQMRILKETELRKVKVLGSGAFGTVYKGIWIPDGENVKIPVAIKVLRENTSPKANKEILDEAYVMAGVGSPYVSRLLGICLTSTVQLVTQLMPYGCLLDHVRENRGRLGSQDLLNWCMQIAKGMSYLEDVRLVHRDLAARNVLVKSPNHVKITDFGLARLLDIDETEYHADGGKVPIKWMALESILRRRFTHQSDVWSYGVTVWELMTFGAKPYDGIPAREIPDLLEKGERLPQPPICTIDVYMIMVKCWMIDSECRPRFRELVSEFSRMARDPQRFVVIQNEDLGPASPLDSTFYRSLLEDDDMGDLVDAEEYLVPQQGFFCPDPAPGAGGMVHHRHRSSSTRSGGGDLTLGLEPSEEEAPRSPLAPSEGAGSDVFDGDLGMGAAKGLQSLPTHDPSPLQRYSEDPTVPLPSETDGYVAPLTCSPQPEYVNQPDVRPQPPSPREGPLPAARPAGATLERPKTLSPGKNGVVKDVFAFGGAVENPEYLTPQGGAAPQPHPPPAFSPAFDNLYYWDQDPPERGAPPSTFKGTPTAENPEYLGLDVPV

Compound: COC(=O)CN1C(=O)C(O)(CC(=O)c2ccc(Cl)cc2)c2ccccc21 (stereo not given)
- viability [1]: 87.5%
- Her2 level [2]: 88.5% (inactive)
- viability [3]: 87.5% (inactive)
- viability [4]: 94.4% (inactive)
- viability [5]: 70.5% (inactive)
- differential viability (reversal) ([6]; H69AR cells + 2 uM doxorubicin): -21.3% (inactive)
- viability [6, 16]: 91.8%
- viability [6, 17]: 70.5%
- inhibition [7]: -6.8% (inactive)
- inhibition [8]: 5% (inactive)
- growth inhibition [9]: -0.49% (inactive)
- growth inhibition [10]: -8.47% (inactive)
- viability increase [11]: -3.44% (inactive)
- viability [12]: 87.3% (inactive)
- viability [13]: 91.5% (inactive)
- inhibition [14]: 1.81% (inactive)
- RAM network inhibition [15]: 0.35% (inactive)

Compound: CCOC(=O)Cn1ncc(-c2ccccc2)c1N
- viability [1]: 101%
- Her2 level [2]: 72% (inactive)
- viability [3]: 101% (inactive)
- viability [4]: 102% (inactive)
- viability [5]: 93% (inactive)
- differential viability (reversal) ([6]; H69AR cells + 2 uM doxorubicin): 7.02% (inactive)
- viability [6, 16]: 86%
- viability [6, 17]: 93%
- inhibition [7]: -7.95% (inactive)
- inhibition [8]: -1.43% (inactive)
- growth inhibition [9]: 2.3% (inactive)
- growth inhibition [10]: -2.13% (inactive)
- viability increase [11]: 0.83% (inactive)
- viability [12]: 100% (inactive)
- viability [13]: 94.5% (inactive)
- inhibition [14]: 1.83% (inactive)
- RAM network inhibition [15]: 2.21% (inactive)

Compound: CCOc1cc(C2NC(=O)NC(O)(C(F)(F)F)C2C(=O)c2ccccc2)ccc1OC (stereo not given)
- viability [1]: 108%
- Her2 level [2]: 110% (inactive)
- viability [3]: 108% (inactive)
- viability [4]: 104% (inactive)
- viability [5]: 102% (inactive)
- differential viability (reversal) ([6]; H69AR cells + 2 uM doxorubicin): 5.23% (inactive)
- viability [6, 16]: 96.6%
- viability [6, 17]: 102%
- inhibition [7]: -4.46% (inactive)
- inhibition [8]: -8.2% (inactive)
- growth inhibition [9]: -0.49% (inactive)
- growth inhibition [10]: 19.4% (inactive)
- viability increase [11]: -0.8% (inactive)
- viability [12]: 109% (inactive)
- viability [13]: 97.8% (inactive)
- inhibition [14]: 0.24% (inactive)
- RAM network inhibition [15]: 0.2% (inactive)

Compound: O=P(O)(CN1CCCCCC1)CN1CCCCCC1
- viability [1]: 93%
- Her2 level [2]: 97.5% (inactive)
- viability [3]: 93% (inactive)
- viability [4]: 96.6% (inactive)
- viability [5]: 107% (inactive)
- differential viability (reversal) ([6]; H69AR cells + 2 uM doxorubicin): 7.6% (inactive)
- viability [6, 16]: 99.2%
- viability [6, 17]: 107%
- inhibition [7]: -2.84% (inactive)
- inhibition [8]: -0.82% (inactive)
- growth inhibition [9]: -16.8% (inactive)
- growth inhibition [10]: -8.96% (inactive)
- viability increase [11]: 1.45% (inactive)
- viability [12]: 98.3% (inactive)
- viability [13]: 105% (inactive)
- inhibition [14]: 0.24% (inactive)
- RAM network inhibition [15]: 4.85% (inactive)

Compound: Cc1ccc(C(=O)NC(Cc2c[nH]c3ccccc23)C(=O)O)o1 (stereo not given)
- viability [1]: 95.5%
- Her2 level [2]: 130% (inactive)
- viability [3]: 95.5% (inactive)
- viability [4]: 87.3% (inactive)
- viability [5]: 88.9% (inactive)
- differential viability (reversal) ([6]; H69AR cells + 2 uM doxorubicin): 1.82% (inactive)
- viability [6, 16]: 87.1%
- viability [6, 17]: 88.9%
- inhibition [7]: 1.95% (inactive)
- inhibition [8]: -5% (inactive)
- growth inhibition [9]: 1.54% (inactive)
- growth inhibition [10]: -2.65% (inactive)
- viability increase [11]: -3.09% (inactive)
- viability [12]: 96.2% (inactive)
- viability [13]: 96.4% (inactive)
- inhibition [14]: 1.82% (inactive)
- RAM network inhibition [15]: 6.26% (inactive)

Compound: Cc1cc(N=Cc2cc(Br)ccc2O)no1
- viability [1]: 108%
- Her2 level [2]: 118% (inactive)
- viability [3]: 108% (inactive)
- viability [4]: 74.4% (inactive)
- viability [5]: 73.1% (inactive)
- differential viability (reversal) ([6]; H69AR cells + 2 uM doxorubicin): -28.9% (inactive)
- viability [6, 16]: 102%
- viability [6, 17]: 73.1%
- inhibition [7]: -3.72% (inactive)
- inhibition [8]: -6.67% (inactive)
- growth inhibition [9]: -13% (inactive)
- growth inhibition [10]: -22.7% (inactive)
- viability increase [11]: -2.84% (inactive)
- viability [12]: 90.8% (inactive)
- viability [13]: 95.8% (inactive)
- inhibition [14]: 0.26% (inactive)
- RAM network inhibition [15]: -1.15% (inactive)

Compound: CCN(CC)C(=O)Oc1ccc(NC(C)=O)cc1
- viability [1]: 88.5%
- Her2 level [2]: 108% (inactive)
- viability [3]: 88.5% (inactive)
- viability [4]: 97.4% (inactive)
- viability [5]: 93.6% (inactive)
- differential viability (reversal) ([6]; H69AR cells + 2 uM doxorubicin): -0.975% (inactive)
- viability [6, 16]: 94.6%
- viability [6, 17]: 93.6%
- inhibition [7]: 0.91% (inactive)
- inhibition [8]: -6.33% (inactive)
- growth inhibition [9]: -4.01% (inactive)
- growth inhibition [10]: -12% (inactive)
- viability increase [11]: -0.49% (inactive)
- viability [12]: 105% (inactive)
- viability [13]: 108% (inactive)
- inhibition [14]: 1.06% (inactive)
- RAM network inhibition [15]: 1.82% (inactive)

Compound: O=C1c2ccccc2C(Nc2ccc3c(c2)OCO3)N1Cc1ccc2c(c1)OCO2 (stereo not given)
- viability [1]: 86%
- Her2 level [2]: 81.5% (inactive)
- viability [3]: 86% (inactive)
- viability [4]: 50% (inactive)
- viability [5]: 83.4% (inactive)
- differential viability (reversal) ([6]; H69AR cells + 2 uM doxorubicin): -3.75% (inactive)
- viability [6, 16]: 87.1%
- viability [6, 17]: 83.4%
- inhibition [7]: -0.27% (inactive)
- inhibition [8]: 1.83% (inactive)
- growth inhibition [9]: -0.885% (inactive)
- growth inhibition [10]: -1.48% (inactive)
- viability increase [11]: -0.78% (inactive)
- viability [12]: 76.8% (inactive)
- viability [13]: 70.1% (inactive)
- inhibition [14]: 1.67% (inactive)
- RAM network inhibition [15]: 4.17% (inactive)

Compound: CCCCn1c2c(c3ccccc31)CCc1nonc1-2
- viability [1]: 107%
- Her2 level [2]: 108% (inactive)
- viability [3]: 107% (inactive)
- viability [4]: 89.6% (inactive)
- viability [5]: 103% (inactive)
- differential viability (reversal) ([6]; H69AR cells + 2 uM doxorubicin): -2.16% (inactive)
- viability [6, 16]: 105%
- viability [6, 17]: 103%
- inhibition [7]: -0.77% (inactive)
- inhibition [8]: -3.67% (inactive)
- growth inhibition [9]: -8.86% (inactive)
- growth inhibition [10]: -29.4% (inactive)
- viability increase [11]: 1.75% (inactive)
- viability [12]: 80.4% (inactive)
- viability [13]: 78.4% (inactive)
- inhibition [14]: 2.28% (inactive)
- RAM network inhibition [15]: 2.83% (inactive)

Compound: O=C1CCCCCC1C1(O)C(=O)Nc2ccccc21 (stereo not given)
- viability [1]: 100%
- Her2 level [2]: 96.5% (inactive)
- viability [3]: 100% (inactive)
- viability [4]: 87.9% (inactive)
- viability [5]: 95.7% (inactive)
- differential viability (reversal) ([6]; H69AR cells + 2 uM doxorubicin): 1.21% (inactive)
- viability [6, 16]: 94.4%
- viability [6, 17]: 95.7%
- inhibition [7]: -4.68% (inactive)
- inhibition [8]: -1.67% (inactive)
- growth inhibition [9]: -0.65% (inactive)
- growth inhibition [10]: -10.4% (inactive)
- viability increase [11]: -2.3% (inactive)
- viability [12]: 99.7% (inactive)
- viability [13]: 95% (inactive)
- inhibition [14]: 1.43% (inactive)
- RAM network inhibition [15]: 1.29% (inactive)
